In PubChem BioAssay one finds z-score data, which are given here for 36 compounds.
Note: test concentration not given here.

One assay can be described thus: calcein-AM signal in unstimulated myeloma cells – cell-based, calcein-AM fluorescence, 48 h, PK04 Diversity Set, profiling panel (AID 1166).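 Note: cells grown under basal conditions without added stimulus.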 The conditions noted are these: RPMI8226 myeloma viability, higher = more signal.
In the case of `CCOC(=O)[C@H](Cc1ccccc1)NC(=O)CCC1CC(OC(=O)NCCc2ccc(F)cc2)CC2(CCCC(COC(=O)NCCC(C)C)O2)O1` (some centres not stated), the z-score was -0.364.
On to `CO[C@H]1COC(=O)[C@H](C)COC(=O)[C@@H](OCc2ccccc2)C=C[C@@H]1C`, for which the z-score is -0.584.
As for `O=C1[C@H]2[C@H]3[C@H](O)[C@H](O)CC(=NOC[C@@H](O)COCc4ccco4)[C@@H]3CC[C@H]2C(=O)N1Cc1ccccc1`, the z-score is 0.693.
Still for that read-out and setting: for `CC(C)=CCCC(C)=CCON=C1C[C@@H](O)[C@@H](O)[C@@H]2[C@@H]3C(=O)N(Cc4ccc5c(c4)OCO5)C(=O)[C@@H]3CC[C@H]12` the value was -1.31; for `COC(=O)[C@H](C)NC(=O)CC=C[C@@H](C)[C@@H]1C=C[C@H](O)[C@@H](CO)O1`, -0.859; for `COc1ccc(COC(=O)NN=C2C[C@@H](O)[C@@H](O)[C@@H]3[C@@H]4C(=O)N(C[C@@H]5CCCO5)C(=O)[C@@H]4CC[C@@H]23)cc1`, 0.51.

Another assay can be described thus: JC-1 mitochondrial signal, unstimulated HepG2 cells – cell-based, JC-1 fluorescence, 24 h, 100 nL compound, profiling panel (AID 1167). The conditions noted are these: HepG2 mitochondrial potential, higher = more signal.
In turn, `COC(=O)[C@H](C)NC(=O)CCC1CC(OC(=O)NCc2cccc3ccccc23)CC2(CCCC(COC(=O)NCc3ccccc3)O2)O1` (some centres not stated) showed a z-score of 1.46.
On to `O=C1CCCC=C1C(O)C1CCCCC1` (configuration not stated), for which the z-score was -0.86.
On to `COc1ccc(COC(=O)NN=C2C[C@@H](O)[C@@H](O)[C@@H]3[C@@H]4C(=O)N(Cc5ccccc5)C(=O)[C@@H]4CC[C@@H]23)cc1`, for which the z-score is 0.335.
Still for that read-out and setting: for `CO[C@H]1COC(=O)CC=C[C@H](C)[C@H](OC)COC(=O)[C@@H](C)NC(=O)CC=C[C@@H]1C` the value was -0.66; for `CC(C)CON=C1[C@H]2CCn3c(=O)n(C)c(=O)n3[C@H]2[C@H](O)[C@@H]2O[C@H]12`, -0.383.
Take `CCOC(=O)CCN1C(=O)[C@H]2[C@H]3[C@H](O)[C@H](O)CC(=NOCC=C(C)CCC=C(C)C)[C@@H]3CC[C@H]2C1=O`: the z-score is -0.651.
Same read-out and setting: in the case of `CC[C@@H](c1ccccc1)n1c(=O)n2n(c1=O)[C@H]1[C@H](O)[C@@H]3O[C@@H]3C(=NOCc3ccccc3)[C@H]1CC2` it was 0.517; in that of `CC(CCN1CCCc2nc(C)c(C)cc21)=NO[C@@H](C)c1cn([C@H](CO)Cc2ccccc2)nn1`, 0.38.
As for `COC(=O)[C@H](C)NC(=O)CCC1CC(OC(=O)NCCc2ccc(F)cc2)CC2(CCCC(COC(=O)NCC3CCCCC3)O2)O1` (some centres not stated), the z-score was -0.717.
Same read-out and setting: in the case of `CCOC(=O)[C@H](Cc1ccccc1)NC(=O)CCC1CC(OC(=O)NCc2ccc3c(c2)OCO3)CC2(CCCC(COC(=O)NCCCN3CCCC3=O)O2)O1` (some centres not stated) it was 1.97; in that of `CC(CCC(=O)OC[C@H]1O[C@H](C#Cc2ccccc2)C=C[C@@H]1Oc1ccc(C)cc1)=NOC[C@@H](C)[C@H](OCc1ccccc1)C(C)C`, -0.043; in that of `CCN1C(=O)[C@H]2[C@H]3[C@H](O)[C@H](O)CC(=NOC[C@@H](O)[C@H]4O[C@@H]5OC(C)(C)O[C@@H]5[C@H]4O)[C@@H]3CC[C@H]2C1=O`, 0.0654.
Regarding `CC(C)CON=C1C[C@@H](O)[C@@H](O)[C@@H]2[C@@H]3C(=O)N(Cc4ccc5c(c4)OCO5)C(=O)[C@@H]3CC[C@@H]12`, the z-score was 0.367.
The same measure, in the same setting: for `C=CC[C@@H]1C=C[C@H](ON=C2C[C@@H](O)[C@@H](O)[C@@H]3[C@@H]4C(=O)N(CC)C(=O)[C@@H]4CC[C@@H]23)[C@@H](CO)O1` the value was -0.495; for `CO[C@H]1COC(=O)CCC[C@H](C)[C@H](OC)COC(=O)CC=C[C@@H]1C`, -0.101.
The same measure, in the same setting: in the case of `COc1ccc2c(c1)O[C@@H](c1cccc(C(F)(F)F)c1)[C@H](O)C2=O` it was -1.25; in that of `CC(CCN1CCCc2nc(C)c(C)cc21)=NOC[C@@H](O)COCc1ccco1`, -1.46.
Same read-out and setting: for `CCN1C(=O)[C@H]2[C@H]3[C@H](O)[C@H](O)CC(=NO[C@@H]4O[C@H](CO)[C@@H](O)[C@H](O)[C@H]4O)[C@H]3CC[C@H]2C1=O` the value was -0.68.
`CCOC(=O)[C@H](CC(C)C)NC(=O)CCC1CC(OC(=O)NCc2ccc3c(c2)OCO3)CC2(CCCC(COC(=O)NCCOc3ccccc3)O2)O1` (some centres not stated) showed a z-score of -1.66.
Regarding `O=C1C2=CC[C@H]3C(=O)N(c4ccc(F)cc4F)C(=O)[C@H]3[C@H]2[C@H](O)[C@@H]2O[C@H]12`, the z-score is -0.276.
Take `CC(=O)OC[C@H]1O[C@H](C#CCCc2ccccc2)C=C[C@@H]1OC(C)=O`: the z-score was -0.972.
The same measure, in the same setting: in the case of `CC(C)=NOC(C)CN1CCCc2nc(C)c(C)cc21` (configuration not stated) it was 0.0197; in that of `COC(=O)[C@H](C)NC(=O)CCC1CC(OC(=O)NCc2cccc3ccccc23)CC2(CCCC(COC(=O)NCCOc3ccccc3)O2)O1` (some centres not stated), -0.234; in that of `C[C@@H]1CC[C@@H](C(=O)O)N[C@H]1c1cccc(N2CCOCC2)c1`, 1.66.
Compound `COC(=O)[C@@H]1CC[C@H](C)[C@@H](c2ccc(Br)cc2)N1C[C@H](O)CN=[N+]=[N-]` showed a z-score of -0.0153.
`CCOC(=O)[C@H](Cc1ccccc1)NC(=O)CCC1CC(OC(=O)NCCc2ccc(F)cc2)CC2(CCCC(COC(=O)NCc3cccc(C(F)(F)F)c3)O2)O1` (some centres not stated) gave a z-score of 0.502.
`COc1cccc([C@H]2Oc3ccc(OC)cc3C(=NOCC[C@@H]3C=C[C@H](OC(C)=O)[C@@H](COC(C)=O)O3)[C@@H]2O)c1` showed a z-score of -1.28.
As to `CC(=O)OC[C@H]1O[C@H](CC=NO[C@@H](C)c2cc(-c3c(C)cc(C)cc3C)no2)C=C[C@@H]1OC(C)=O`, the z-score is -0.158.
In turn, `CCOC(=O)NN=C1C[C@@H](O)[C@@H](O)[C@@H]2[C@@H]3C(=O)N(c4ccc(F)cc4F)C(=O)[C@@H]3CC[C@H]12` returned a z-score of 1.11.
The compound `O=C1[C@H]2[C@H]3[C@H](O)[C@H](O)CC(=NO[C@@H]4O[C@H](CO)[C@@H](O)[C@H](O)[C@H]4O)[C@H]3CC[C@H]2C(=O)N1C[C@@H]1CCCO1` showed a z-score of 0.607.
Regarding `CCOC(=O)[C@H](Cc1ccccc1)NC(=O)CCC1CC(OC(=O)NCCc2ccc(F)cc2)CC2(CCCC(COC(=O)NCCC(C)C)O2)O1` (some centres not stated), the z-score came to 0.362.
Take `CO[C@H]1COC(=O)[C@H](C)COC(=O)[C@@H](OCc2ccccc2)C=C[C@@H]1C`: the z-score is 0.919.
Regarding `O=C1[C@H]2[C@H]3[C@H](O)[C@H](O)CC(=NOC[C@@H](O)COCc4ccco4)[C@@H]3CC[C@H]2C(=O)N1Cc1ccccc1`, the z-score was -0.083.
Regarding `CC(C)=CCCC(C)=CCON=C1C[C@@H](O)[C@@H](O)[C@@H]2[C@@H]3C(=O)N(Cc4ccc5c(c4)OCO5)C(=O)[C@@H]3CC[C@H]12`, the z-score was -0.214.
On the same count and under the same terms, in the case of `COC(=O)[C@H](C)NC(=O)CC=C[C@@H](C)[C@@H]1C=C[C@H](O)[C@@H](CO)O1` it was -0.627.
The same measure, in the same setting: in the case of `COc1ccc(COC(=O)NN=C2C[C@@H](O)[C@@H](O)[C@@H]3[C@@H]4C(=O)N(C[C@@H]5CCCO5)C(=O)[C@@H]4CC[C@@H]23)cc1` it was 0.567.
